Experimental findings from PubChem BioAssay (Tox21) are described below.

A short description of test [1]: qHTS assay to test for compound auto fluorescence at 535 nm (green) in HEK293 cells (AID 720680). In general terms: Quantitative high-throughput screening tests each substance at several concentrations.
The nature of test [2]: qHTS assay to test for compound auto fluorescence at 460 nm (blue) in HEK293 cell free culture (AID 720681). The essentials:
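Compounds were added to cell-free DMEM with 10% FBS and fluorescence read directly. The blue channel used 405 nm excitation and 460 nm emission, with triamterene as the reference fluorophore.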

The nature of test [3]: qHTS assay to test for compound auto fluorescence at 535 nm (green) in HEK293 cell free culture (AID 720682). The essentials: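 Compounds were pin-transferred into cell-free DMEM with 10% FBS, and green fluorescence was read at excitation 485 nm and emission 535 nm. Intensities were expressed as fluorescein-equivalent values.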
Test [4] in a line: qHTS assay to test for compound auto fluorescence at 590 nm (red) in HEK293 cell free culture (AID 720683). The essentials:
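Cell-free wells of DMEM with 10% FBS received compound, and intrinsic fluorescence was read at excitation/emission 540/590 nm. Values expressed as equivalence to Rose Bengal sodium.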

The nature of test [5]: qHTS assay to test for compound auto fluorescence at 590 nm (red) in HepG2 cell free culture (AID 720684). The essentials: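 Rose Bengal sodium served as the reference for red signal. Test compounds were dispensed into serum-containing MEM (10% FBS) without cells, and plates were read at 540/590 nm.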
Test [6] can be described thus: qHTS assay to test for compound auto fluorescence at 460 nm (blue) in HepG2 cell free culture (AID 720685). The essentials: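 Cell-free plates of MEM plus 10% FBS received 23 nL compound or DMSO vehicle; blue-channel (405/460 nm) intensity scored against triamterene as reference fluorophore.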
Test [7] in a line: qHTS assay to test for compound auto fluorescence at 535 nm (green) in HepG2 cell free culture (AID 720686).
The nature of test [8]: qHTS assay to test for compound auto fluorescence at 460 nm (blue) in HepG2 cells (AID 720687). The essentials:
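HepG2 cells in MEM with 10% FBS, attached overnight at 37 C, were exposed to compound or DMSO for 1 hr at 37 C, 5% CO2. Blue fluorescence was read at 405/460 nm, with triamterene as reference fluorophore.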

Test [9] addresses Glucocorticoid receptor (Homo sapiens) (UniProt P04150). Kind of test: qHTS assay to identify small molecule agonists of the glucocorticoid receptor (GR) signaling pathway (AID 720691; active means well fitted activation curve with a large enough effect in the signal ratio in the repeat runs, not every such curve was filed as active; the % refers to the signal ratio). The essentials: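 Compounds in DMSO, alongside positive controls, were added to GR-bla HeLa reporter cells and incubated 18 h at 37 C; GRE-driven beta-lactamase was detected by fluorescence after 2 h with FRET substrate at room temperature.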

Test [10] shares this target. Kind of test: qHTS assay to identify small molecule antagonists of the glucocorticoid receptor (GR) signaling pathway (AID 720692; active means well fitted inhibition curve with a large enough effect in the signal ratio in the repeat runs, not every such curve was filed as active; the % refers to the signal ratio; further: potency means the concentration at half of the fitted maximal effect). The essentials: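 In a 1536-well cell format, compounds were added 4 h after seeding GR-bla HeLa cells, together with dexamethasone at 5 nM final; reporter activity was measured by FRET-substrate fluorescence following 18 h at 37 C.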
Test [11] is described as follows: qHTS assay for identifying genotoxic compounds that show differential cytotoxicity against isogenic chicken DT40 cell lines with known DNA damage response pathways - wild type cell line (AID 743012). Further: nearly all actives have a fitted effect of over 60% in size. The essentials:
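Viability of DNA repair-proficient chicken DT40 cells was assessed by CellTiter-Glo luminescence following 40 h compound exposure at 37 C/5% CO2.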

The nature of test [12]: qHTS assay for identifying genotoxic compounds that show differential cytotoxicity against isogenic chicken DT40 cell lines with known DNA damage response pathways - Rev3 mutant cell line (AID 743014). Further: nearly all actives have a fitted effect of over 55% in size. Further: potency means the concentration at half of the fitted maximal effect.
A short description of test [13]: qHTS assay for identifying genotoxic compounds that show differential cytotoxicity against isogenic chicken DT40 cell lines with known DNA damage response pathways - Rad54/Ku70 mutant cell line (AID 743015). Further: nearly all actives have a fitted effect of over 60% in size. Further: potency means the concentration at half of the fitted maximal effect.
The nature of test [14]: qHTS assay to identify small molecule antagonists of the androgen receptor (AR) signaling pathway - cell viability counter screen (AID 743033; further: nearly all actives have a fitted effect of over 45% in size).
Test [15] can be described thus: qHTS assay to identify small molecule antagonists of the androgen receptor (AR) signaling pathway using the MDA cell line - cell viability counter screen (AID 743041; further: nearly all actives have a fitted effect of over 45% in size). The essentials: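 Cytotoxicity counter screen: MDA-kb2 AR-luc cells, compound + R1881, 16 h, 37C, 0% CO2; CellTiter-Fluor added at 15.5 h, fluorescence read after 30 min.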
The nature of test [16]: qHTS assay to identify small molecule antagonists of the glucocorticoid receptor (GR) signaling pathway - cell viability counter screen (AID 720693). Further: nearly all actives have a fitted effect of over 55% in size.
Test [17] deals with Androgen receptor (Homo sapiens) (UniProt P10275). The test is described as follows: qHTS assay to identify small molecule agonists of the androgen receptor (AR) signaling pathway using the MDA cell line (AID 743040; further: nearly all actives have a fitted effect of over 20% in size). The essentials: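 Luciferase read-out, ONE-Glo, 30 min RT. Cells: MDA-kb2 AR-luc, MMTV promoter with AR and GR response elements. Compound exposure 16 h, 37C, 0% CO2, after 5 h pre-incubation. qHTS agonist mode.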
Androgen receptor (Homo sapiens), sequence (P10275 whole entry, looked up): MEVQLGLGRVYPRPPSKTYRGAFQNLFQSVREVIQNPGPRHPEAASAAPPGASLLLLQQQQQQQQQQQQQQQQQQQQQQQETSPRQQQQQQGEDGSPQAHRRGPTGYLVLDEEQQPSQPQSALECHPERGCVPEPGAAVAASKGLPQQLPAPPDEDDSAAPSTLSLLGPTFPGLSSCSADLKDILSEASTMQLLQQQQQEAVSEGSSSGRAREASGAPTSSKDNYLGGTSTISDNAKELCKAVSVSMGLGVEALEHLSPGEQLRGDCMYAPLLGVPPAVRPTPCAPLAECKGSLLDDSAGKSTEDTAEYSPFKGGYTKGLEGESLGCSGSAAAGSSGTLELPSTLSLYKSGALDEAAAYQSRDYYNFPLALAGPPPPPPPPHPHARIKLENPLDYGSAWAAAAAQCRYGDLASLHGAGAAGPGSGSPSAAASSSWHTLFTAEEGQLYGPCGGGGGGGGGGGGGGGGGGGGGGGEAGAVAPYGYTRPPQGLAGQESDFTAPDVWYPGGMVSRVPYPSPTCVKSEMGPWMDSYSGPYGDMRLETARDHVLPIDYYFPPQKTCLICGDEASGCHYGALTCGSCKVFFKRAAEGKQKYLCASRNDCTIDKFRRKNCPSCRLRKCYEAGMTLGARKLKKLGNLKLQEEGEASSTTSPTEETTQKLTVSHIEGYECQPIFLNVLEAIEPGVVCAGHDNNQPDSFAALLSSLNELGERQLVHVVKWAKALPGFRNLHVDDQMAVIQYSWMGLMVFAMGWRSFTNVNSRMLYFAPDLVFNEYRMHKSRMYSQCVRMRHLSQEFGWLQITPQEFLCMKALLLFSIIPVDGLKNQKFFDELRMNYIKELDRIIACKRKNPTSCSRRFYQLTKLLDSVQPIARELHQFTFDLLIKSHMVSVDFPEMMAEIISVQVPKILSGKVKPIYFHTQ

Test [18] shares this target. Kind of test: qHTS assay to identify small molecule antagonists of the androgen receptor (AR) signaling pathway (AID 743035; active means well fitted inhibition curve with a large enough effect in the signal ratio in the repeat runs, not every such curve was filed as active; the % refers to the signal ratio). The essentials:
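Reporter HEK293 cells were exposed to compounds and R1881 overnight (16 h, 37C); beta-lactamase activity was then quantified by FRET fluorescence.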

The target is the same in test [19]. The test is described as follows: qHTS assay to identify small molecule agonists of the androgen receptor (AR) signaling pathway (AID 743036; active means well fitted activation curve with a large enough effect in the signal ratio in the repeat runs, with a control signal flat, not every such curve was filed as active; the % refers to the signal ratio). The essentials:
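Activation was read as beta-lactamase FRET signal from LiveBLAzer B/G substrate, added for 2 h at room temperature. Before that, GeneBLAzer AR-UAS-bla GripTite (HEK293) cells had 16 h compound exposure at 37C.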

For test [20] the target is unchanged. Kind of test: qHTS assay to identify small molecule antagonists of the androgen receptor (AR) signaling pathway using the MDA cell line (AID 743042; further: nearly all actives have a fitted effect of over 55% in size). The essentials: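 MDA-kb2 breast carcinoma cells carrying MMTV-luciferase (AR/GR responsive) were co-treated with compounds and the agonist R1881 for 16 h at 37C. Inhibition read as ONE-Glo luminescence; CellTiter-Fluor fluorescence measured in parallel for cytotoxicity.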

A number with no mark means an inactive call. Results filed as inconclusive are left out. Calls of active or inactive are those of the source. Unless noted, the call rests on the fitted dose curve; in most records, active means well fitted curve in the direction sought with a large enough effect in the repeat runs; inconclusive means weak or mixed curves; inactive means no such curve, though single readings can be large; an effect the other way counts as inactive or inconclusive.
On the % scale 0 is the no-effect control and ±100 the full control effect.

Glucocorticoid receptor (Homo sapiens), sequence (P04150 whole entry, looked up): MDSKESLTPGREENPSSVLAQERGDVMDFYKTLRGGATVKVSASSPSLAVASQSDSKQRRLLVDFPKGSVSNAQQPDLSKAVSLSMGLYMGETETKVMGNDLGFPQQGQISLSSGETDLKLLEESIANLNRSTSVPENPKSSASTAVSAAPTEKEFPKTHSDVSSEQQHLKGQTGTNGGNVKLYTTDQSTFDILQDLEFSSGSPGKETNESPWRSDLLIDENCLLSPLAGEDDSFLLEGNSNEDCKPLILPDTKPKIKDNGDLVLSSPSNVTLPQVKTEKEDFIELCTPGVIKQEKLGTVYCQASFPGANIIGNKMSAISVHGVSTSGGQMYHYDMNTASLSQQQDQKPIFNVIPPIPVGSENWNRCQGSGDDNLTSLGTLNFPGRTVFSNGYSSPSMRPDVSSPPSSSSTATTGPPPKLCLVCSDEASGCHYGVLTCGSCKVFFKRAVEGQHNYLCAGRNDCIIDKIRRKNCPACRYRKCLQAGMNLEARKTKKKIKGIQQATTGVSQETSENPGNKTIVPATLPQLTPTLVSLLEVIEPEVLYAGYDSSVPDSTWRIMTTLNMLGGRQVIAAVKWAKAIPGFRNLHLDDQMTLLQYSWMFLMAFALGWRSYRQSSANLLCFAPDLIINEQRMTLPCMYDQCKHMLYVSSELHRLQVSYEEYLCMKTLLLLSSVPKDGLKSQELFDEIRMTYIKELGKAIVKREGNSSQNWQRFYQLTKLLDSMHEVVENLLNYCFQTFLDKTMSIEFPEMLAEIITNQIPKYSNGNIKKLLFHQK

For the compound `CCCCCCCCCCCCSC`, the outcome in test [1], in [2], in [3], in test [4], in test [5] and in test [6] was inactive. In addition, the call in [7], in test [8] and in [14] was inactive. Moreover, the Potency entry in test [9], in test [10], in test [11], in test [13] and in test [15] was “inactive” each time. In [12], the Potency is 61.1 µM (active).

As to `CCOc1ccccc1OCC`, the result in test [1], in [2], in test [3], in [4], in test [5] and in test [6] was inactive. In addition, the compound was classed as inactive in test [7], in test [8], in test [16] and in [14]. Further, the Potency result in test [9], in test [10], in [12], in test [13] and in test [15] was “inactive” in each case.

Take `C[N+](C)(CCOc1ccccc1)Cc1cccs1`: the outcome in test [1], in [2], in [3], in test [4], in test [5] and in test [6] was inactive. In addition, the outcome in test [7], in [8], in [16] and in test [14] was inactive. Also, the Potency entry in test [9], in test [10], in [13], in test [17] and in [15] was “inactive” in each case.

On to `CCOC(=O)COc1cc(-n2ncc(C(F)(F)F)c(C)c2=O)c(F)cc1Cl`, for which the outcome in test [1], in test [2], in [3], in test [4], in [5] and in test [6] was inactive. For the same compound, the compound was called inactive in test [7], in test [8], in [16], in test [14], in [19] and in test [20]. For the same compound, the Potency entry in [9], in test [10], in test [12], in [18], in test [17] and in test [15] was “inactive” each time.

As for `CCCCOC(=O)CCC(C)=O`, the compound was called inactive in test [1], in [2], in [3], in [4], in [5] and in test [6]. The compound was called inactive in test [7], in test [8], in test [16] and in test [14]. Moreover, the Potency entry in [9], in test [10] and in [15] was “inactive” throughout. For the same compound, the Potency in [12] was 68.6 µM (active).

For `O=Cc1cccc(Br)c1`, the outcome in test [1], in test [2], in [3], in [4], in test [5] and in [6] was inactive. Further, the outcome in test [7], in [8], in test [16] and in [14] was inactive. In addition, the Potency entry in [9], in test [10], in test [12], in test [13] and in test [15] was “inactive” in each case.

Turning to `COc1ccc2cc1Oc1cc3c(cc1OC)CC[N+](C)(C)[C@H]3Cc1ccc(cc1)Oc1c(OC)c(OC)cc3c1[C@@H](C2)[N+](C)(C)CC3`, the compound was called inactive in [1], in [2], in [3], in test [4], in test [5] and in [6]. The compound was classed as inactive in test [7], in test [8], in test [16] and in test [14]. Also, the Potency result in [9], in test [10], in [13] and in test [15] was “inactive” throughout.

Consider `O=C(O)c1cn(C2CC2)c2cc(N3CCNCC3)c(F)cc2c1=O`, for which the fluorescence, % of fluorescein in [1] was -0.0935% [at 18.6 µM]. Also, the fluorescence, % of fluorescent control in [2] is -0.0136% [at 18.6 µM]; in test [4] it was -0.102% [at 18.6 µM]; in test [6], 0.0229% [at 18.6 µM]; in test [8], -0.0408% [at 18.6 µM]. Further, in test [3], the activity change is 0.0246% [at 18.6 µM]. In test [5], the fluorescence, % of Rose Bengal was 0.543% [at 18.6 µM]. In addition, in test [7], the fluorescence, % of fluorescein control is 0.0355% [at 18.6 µM]. Further, the Potency entry in test [9], in [10] and in [15] was “inactive” throughout. Also, the compound was called inactive in test [16] and in test [14].

With `COc1cc2c(cc1OC)-c1cc3ccc(OC)c(OC)c3c[n+]1CC2`, the result in [1], in [2], in [3], in [4], in test [5] and in [6] was inactive. For the same compound, the compound was called inactive in [7], in test [8], in [16] and in test [14]. Moreover, the Potency result in [9] and in test [10] was “inactive” each time. Moreover, the Potency in test [12] is 49 µM (active).

For the compound `CCOC(=O)CCC(=O)OCC`, the compound was called inactive in [1], in test [2], in test [3], in test [4], in test [5] and in [6]. The compound was called inactive in [7], in test [8] and in test [14]. Also, the Potency entry in test [9], in test [10] and in test [15] was “inactive” each time. In addition, the Potency in test [12] is 68.5 µM (active).

Turning to `NS(=O)(=O)Cc1noc2ccccc12`, the compound was called inactive in test [1], in test [2], in test [3], in [4], in [5] and in test [6]. In addition, the compound was classed as inactive in test [7], in [8], in test [16], in [14], in test [19] and in test [20]. Further, the Potency result in test [9], in test [11], in test [12], in test [13], in test [18] and in test [17] was “inactive” in each case. The Potency result in [15] was “inactive”.

For the compound `C[C@H]1C[C@H]2[C@@H]3CCC4=CC(=O)C=C[C@]4(C)[C@H]3C(=O)C[C@]2(C)[C@@]1(O)C(=O)CO`, the outcome in test [1], in test [2], in test [3], in test [4], in test [5] and in [6] was inactive. Also, the result in test [7], in test [8], in [16] and in [14] was inactive. In addition, the Potency result in test [9], in test [11], in [13] and in test [15] was “inactive” each time. For the same compound, in test [10], the Potency is 2.13 µM (active).

Turning to `Nc1ccn([C@@H]2O[C@H](CO)[C@@H](O)C2(F)F)c(=O)n1`, the result in test [1], in test [2], in test [3], in [4], in [5] and in [6] was inactive. The compound was classed as inactive in test [7], in [8], in test [16] and in test [14]. For the same compound, the Potency result in test [9] and in test [15] was “inactive” each time. For the same compound, the Potency in [12] and in test [13] was 0.0188 µM (active) in each case.

As to `CCNS(=O)(=O)c1ccc(C)cc1`, the result in test [1], in test [2], in test [3], in test [4], in test [5] and in test [6] was inactive. The result in test [7], in [8] and in test [14] was inactive. For the same compound, the Potency result in test [9], in test [11], in test [12], in test [13] and in [15] was “inactive” in each case.

In the case of `c1coc(CNc2ncnc3nc[nH]c23)c1`, the call in test [1], in [2], in [3], in test [4], in [5] and in [6] was inactive. Moreover, the call in test [7], in test [8], in [16] and in test [14] was inactive. Moreover, the Potency entry in [9] and in [15] was “inactive” each time. Further, the Potency in test [13] is 54.5 µM (active).
